Where “and” joins values, the source holds several entries; their conditions need not be identical. Equal values may be shown once.
What follows are molecules tested against Glucose transporter (Leishmania mexicana) (UniProt O61059) (assay: ST_JUDE_LEISH: Cytotoxicity at 2uM final concentration against transgenic Leishmania Mexicana promastigotes LmGT2 that are glucose transport deficient and complemented with the L. Mexicana glucose transporter 2. Activity is measured by DNA content using SYBR green in vitro).
Type: functional
`O=C(/C=C/c1ccc(Cl)c(Cl)c1)NCCC1CCC(N2CCC(c3c[nH]c4ccc(O)cc34)CC2)CC1` (centres undefined) showed an inhibition of 1.36%. With `O=[N+]([O-])c1ccc(Oc2c(Cl)cc(S(=O)(=O)N3CCC(CN4CCC(c5c[nH]c6ccccc56)CC4)CC3)cc2Cl)c(Cl)c1` the inhibition was 3.15%. `CCCCCCCN1C2CCC1CC(CCOc1ccnc3ccc(OC)cc13)C2` (centres undefined) gave an inhibition of 11%. `COCCNCc1ccc(-c2ccc(CN(C(=O)Nc3ccccc3)C3CCN(Cc4ccccc4)CC3)cc2)cc1` showed an inhibition of 5.08%. `O=C(Nc1ccccc1C(F)(F)F)NC1CCC(CN2CCC(c3c[nH]c4ccccc34)CC2)CC1` (centres undefined) was tested, and the inhibition was 2.99% and -1.24%. In the case of `CC[C@H]1CN2CC[C@@H]1C[C@H]2[C@H](O)c1ccnc2ccc(OC)cc12`, the inhibition is reported as 3.26%. In the case of `CCOC(C(=O)OCCN(C(C)C)C(C)C)(c1ccccc1)c1ccccc1`, the inhibition is reported as -0.37%. In the case of `CC(Cc1ccc(NC(=O)[C@H](C)NCCc2cccc(Cl)c2)cc1)NCCc1cccc(Cl)c1` (some centres undefined), the inhibition is reported as 0.22%. `COCC(=O)N(Cc1ccccc1-c1ccc(CNCCc2ccccc2)cc1)C1CCN(Cc2ccccc2)CC1` was tested, and the inhibition was -3.2%. `COc1ccc(CN(C2CC2)C(C)C(=O)c2[nH]c(C)c(C(C)=O)c2C)cc1` (centres undefined) was tested, and the inhibition was -1.15%. With `O=C(NC1CCC(CN2CCC(c3c[nH]c4ccccc34)CC2)CC1)c1cc(-c2ccccc2Cl)n(-c2cccc(Cl)c2)n1` (centres undefined) the inhibition was 1.71%. `COc1cccc(C=CC(=O)NC2CCC(CN3CCC(c4c[nH]c5ccccc45)CC3)CC2)c1OC` (centres undefined) was tested, and the inhibition was 14.2%. Work on `O=C(/C=C/c1ccc(Cl)c(Cl)c1)N1CCC(CN2CCC(c3c(-c4ccc(F)cc4)[nH]c4ccccc34)CC2)CC1` yielded an inhibition of -4.69%. `CC(=O)C1(c2ccccc2)CCN(CCC2(c3ccc(Cl)c(Cl)c3)CN(C(=O)c3cccc(Cl)c3)CCO2)CC1` (centres undefined) gave an inhibition of -1.43%. With `Cc1ccc(-n2nc(C)c3c2NC(=O)CSC3c2ccsc2)cc1` (centres undefined) the inhibition was 11%. With `Cc1[nH]c2ccc([N+](=O)[O-])cc2c1C1=CCN(C)CC1` the inhibition was 2.86%. Molecule `O=C(Nc1ccc(CN2CCC(c3c[nH]c4ccc(O)cc34)CC2)cc1)c1ccc(-c2ccccc2)cc1` has an inhibition of 5.18%. Work on `O=C(Nc1cc(C(F)(F)F)cc(C(F)(F)F)c1)N1CCC(CN2CCC(c3c[nH]c4ccccc34)CC2)CC1` yielded an inhibition of 1.9%. `CC(C)CNCc1cccc(-c2cccc(CN(C(=O)NC3CCCCC3)C3CCN(Cc4ccccc4)CC3)c2)c1` gave an inhibition of 5.98%. `COc1cc(NC(=O)c2nn(CCCN3CCC4(CC3)C(=O)NCN4c3ccccc3)cc2-c2ccc(Cl)c(Cl)c2)cc(OC)c1OC` showed an inhibition of 0.13%. In the case of `O=C(c1cccs1)N(Cc1cccc(-c2ccc(CNC3CCCC3)cc2)c1)C1CCN(Cc2ccccc2)CC1`, the inhibition is reported as 9.21%. Work on `S=C(NCC1CCCCC1)NC1CCC(CN2CCC(c3c[nH]c4ccccc34)CC2)CC1` (centres undefined) yielded an inhibition of 0.26%. With `COc1cc2c(c(OC)c1OC)C[C@H]1c3c(cc4c(c3-2)OCO4)CCN1C` the inhibition was 1.06%. Molecule `O=C(CCc1ccco1)NC1CCN(CC2(c3ccc(Cl)cc3)CCC2)CC1` has an inhibition of 7.13%. For `CC(C)CN1CCC(N(C)c2cc(NC(=O)c3cccc(F)c3)ccn2)CC1`, the inhibition was 0.5%. In the case of `COCCNCc1cccc(-c2ccccc2CN(C(=O)Nc2ccccc2)C2CCN(Cc3ccccc3)CC2)c1`, the inhibition is reported as 4.23%. Work on `Cc1[nH]c2cc(F)ccc2c1C1=CCN(CCCCC2(C)C(=O)Nc3ccccc32)CC1` (centres undefined) yielded an inhibition of 0.15%. In the case of `Cc1[nH]c2ccccc2c1C1CCN(CC2CCC(NC(=O)/C=C/c3ccc(Cl)c(Cl)c3)CC2)CC1` (centres undefined), the inhibition is reported as 7.15%. Molecule `CC(C)C[C@H](Nc1ccc(C#N)c2ccccc12)C(=O)N[C@@H]1CCCc2ccccc21` has an inhibition of 1.15%. `CNCCCN(C)C(=O)Oc1c(Br)c(C)nc(C)c1-c1ccc(Oc2ccc(OC(F)(F)F)cc2)cc1` was tested, and the inhibition was -1.27%. Molecule `O=C(CSc1ccc(Cl)cc1)NC1CCC(CN2CCC(c3c[nH]c4ccccc34)CC2)CC1` (centres undefined) has an inhibition of 2.72%. Work on `Oc1ccc2[nH]cc(C3=CCN(Cc4ccccc4)CC3)c2c1` yielded an inhibition of 10.4%. In the case of `OC(CNCc1ccccc1OC(F)F)c1cccc(C(F)(F)F)c1` (centres undefined), the inhibition is reported as 1.62%. With `CC(=O)N(Cc1cccc(-c2ccc(CNCCc3ccccc3)cc2)c1)C1CCN(Cc2ccccc2)CC1` the inhibition was 2.97%. In the case of `Cc1ccc(C(=O)Nc2ccnc(N(C)C3CCN(Cc4cccc(O)c4)CC3)c2)cn1`, the inhibition is reported as 1.3%. In the case of `Cc1ccc(C[C@@H](C)NC[C@H](O)c2cccc(C(F)(F)F)c2)cc1`, the inhibition is reported as 2.92%. `C/C=C1\CN2CC[C@H]1C[C@H]2[C@H](O)c1ccnc2ccc(O)cc12` showed an inhibition of 0.93%. `CNC(=O)c1ccc2[nH]cc(C3CCN(CC4CCN(C(=O)/C=C/c5ccc(Cl)c(Cl)c5)CC4)CC3)c2c1` showed an inhibition of 0.08%. Molecule `CC(Cc1ccc(-c2nc3ccccc3[nH]2)cc1)NCC(O)c1cccc(C(F)(F)F)c1` (centres undefined) has an inhibition of -0.37%.

Source: ChEMBL document CHEMBL3433997, “St. Jude Leishmania screening dataset” (2016)
